According to PubChem BioAssay AID489025 (Southern Research Specialized Biocontainment Screening …, 2010):
Screen size: about 2,300 compounds; about 790 (34%) were called active. This is one part of the list. Measured potencies and affinities stand elsewhere. Unmarked numbers belong to inactive results. No rule for the calls is given here.

experiment: THP-1 cell cytotoxicity, dose response, cytotoxicity control for non-replicating M. tuberculosis project (AID 489025); conditions: THP-1 cell viability; series mostly up to 40 µM; viability: at the top concentration

Row | SMILES | viability
1 | CCCCOc1ccc(CSCCN)cc1Cl | 99.1%
2 | O=C1N(c2ccc3c(c2)OCCO3)C(c2ccccc2)C1(F)F (stereo not given) | 117%
3 | NC(=O)COc1ccc2cc(-c3ccc(F)cc3)c(=O)oc2c1 | 119%
4 | Cc1n[nH]c(=S)n1/N=C/c1ccc(OCc2ccc(Cl)cc2Cl)cc1 | 107%
5 | CN1CCC(O)(c2cccs2)C(C(=O)c2cccs2)C1 (stereo not given) | 74.7%
6 | CC1CCN(C(=O)C2COc3ccccc3O2)CC1 (stereo not given) | 102%
7 | CCCn1c(=O)c(C(=O)N/N=C/c2ccccc2F)c(O)c2ccccc21 | 78.5%
8 | C/C(=N\Nc1nc2ccccc2[nH]1)c1ccc(N2CCOCC2)cc1 | 81.7%
9 | CCCCN(C/C=C/c1ccccc1OC)Cc1ccccc1 | 88.6%
10 | COc1ccc(N2C(=O)CC(Sc3nc4ccccc4s3)C2=O)cc1OC (stereo not given) | 108%
11 | O=C(COc1cccc2ccccc12)Nc1ccc(Cl)cc1C(=O)O | 114%
12 | CCOc1cccc2cc(C(=O)NC(C)c3ccccc3)c(=N)oc12 (stereo not given) | 74.4%
13 | O=C(NCc1cccs1)c1cc(-c2ccc(O)cc2)on1 | 109%
14 | O=C(OCC(=O)N1CCCCC1)c1cc2ccccc2cc1O | 103%
15 | Cc1cccc(NC(=O)CO/N=C/c2ccc3c(c2)OCO3)c1 | 92.5%
16 | Cc1csc(NC(=O)c2cc([N+](=O)[O-])cc([N+](=O)[O-])c2)n1 | 93.5%
17 | O=C(Nc1ncccn1)c1ccc([N+](=O)[O-])o1 | 91.8%
18 | O=C(CN1CCN(c2ccc([N+](=O)[O-])cc2)CC1)Nc1ccccn1 | 74.5%
19 | O=C(NCc1cccs1)c1ccc(Br)o1 | 103%
20 | COc1cccc(COC(=O)c2sc3nc4n(c(=O)c3c2C)CCC4)c1OC | 107%
21 | O=C(N/N=C/c1ccc(OC(=O)c2ccco2)cc1)c1ccccn1 | 94.2%
22 | O=C(Nc1ccc(-c2nc3ccccc3c(=O)o2)cc1)c1ccco1 | 100%
23 | CC(C)(C)/C(O)=C/c1nc2ccccc2oc1=O | 93.4%
24 | O=C1N/C(=N\c2ccccn2)SC1Cc1ccc(Cl)cc1 (stereo not given) | 103%
25 | CO/N=C/CC(=O)c1ccc(OC)cc1 | 96.5%
26 | COc1ccc(/C(=N/O)C(C)(C)NO)cc1 | 90.7%
27 | Cc1cc2nc(CSc3ccc(Cl)cc3)cc(=O)n2[nH]1 | 96.9%

Row | SMILES | viability
28 | CSCCC(=O)N1CCCC(N2CCN(c3cccc(C(F)(F)F)c3)CC2)C1 (stereo not given) | 96.2%
29 | CCC(C)c1ccc(OCCn2ccnc2)cc1 (stereo not given) | 76.9%
30 | C/C(=C\C(=O)c1ccncc1)Nc1ccccc1O | 111%
31 | CCOC(=O)c1ccc(NC(=O)CCSCCc2ccccn2)cc1 | 103%
32 | Cc1ccc(OCCCCc2c(C)n[nH]c2C)cc1 | 77.8%
33 | CC1CCc2c(sc3nc(CSc4ncn[nH]4)[nH]c(=O)c23)C1 (stereo not given) | 97%
34 | CC1CC(C)CN(CCOCCSc2ccc(Cl)cc2)C1 (stereo not given) | 73.7%
35 | Cc1cc(Cl)ccc1NNC(=O)c1cccs1 | 106%
36 | O=C(c1ccccc1)c1nc[nH]c1C(=O)Nc1ccccc1 | 70.5%
37 | CN(C)CCC(=O)N1c2ccccc2Sc2ccc(Cl)cc21 | 90.3%
38 | O=S1(=O)N=C(N/N=C/C=C/c2ccccc2)c2ccccc21 | 84.3%
39 | COc1ccc(OCc2n[nH]c(=S)o2)cc1 | 103%
40 | CCCCn1c(N)c(-c2nc3ccccc3o2)c2c([N+](=O)[O-])nn(CC)c(=O)c21 | 113%
41 | CCOCC(=O)Nc1ccc(C)c(Cl)c1 | 111%
42 | CSC1=N/C(=C\c2ccc(Br)o2)C(=O)S1 | 118%
43 | Cc1ccc(-c2nnc(C)c(N3CCCC3)n2)cc1 | 122%
44 | O=C(CN1CCN(c2ccccc2O)CC1)Nc1ccc2c(c1)CCC2 | 82.9%
45 | CCOc1ccc(OCCSc2ccc(S(=O)(=O)N3CCN(C)CC3)cn2)cc1 | 76.5%
46 | CC(C)c1ccc(OCC(=O)NCc2ccccc2)cc1 | 82.5%
47 | Cc1cc2cc(CNC(=O)COc3ccccc3)ccc2n1C | 107%
48 | COc1ccc(NC(=O)c2cc3ccccc3o2)cc1 | 107%
49 | Cc1cccc(NC(=O)c2cc3ccccc3o2)c1 | 86%
50 | NC(=O)COC(=O)c1sc2ccccc2c1Cl | 91.8%
51 | Cc1cc(C(=O)N/N=C/C=C/c2ccccc2)c(C)o1 | 79.3%
52 | Cc1nonc1C(=O)N/N=C/c1ccc([N+](=O)[O-])o1 | 98.2%
53 | O=C(Nc1ccc(Cl)c(Cl)c1)O/N=C/c1ccncc1 | 86%
54 | O=C(NC1CC2CCC1C2)C1COc2ccccc2O1 (stereo not given) | 94.5%

Row | SMILES | viability
55 | O=C(NCc1ccccc1)c1cc2ccccc2oc1=O | 114%
56 | O=C(NCCc1cccc(Cl)c1)c1cc2ccccc2oc1=O | 111%
57 | O=C(O)c1ccc(-n2nc(C(F)(F)F)c3c2CCCC3)cc1 | 118%
58 | O=C(COc1ccc2ccccc2c1)Nc1ccncc1 | 101%
59 | S=c1[nH]cnc2sc(-c3ccccc3)cc12 | 75.2%
60 | CCOC(=O)c1csc(COc2ccccc2Cl)n1 | 111%
61 | Clc1ccccc1OCc1nnc(-c2ccccc2)o1 | 83.9%
62 | CCn1c(-c2ccco2)nc2ccccc21 | 121%
63 | COc1cccc(COC(=O)CCNC(=O)c2ccc(Br)cc2)c1OC | 113%
64 | CC(=O)c1ccc(NC(=O)C(Cc2ccccc2)n2cccc2)cc1 (stereo not given) | 115%
65 | Cc1cc(NC(=O)COc2ccccc2)ccc1Cl | 85.1%
66 | O=C(Nc1nnc(C2=COCCO2)o1)c1ccc(Cc2ccccc2)cc1 | 78.6%
67 | Cc1ccsc1C(=O)OCC(=O)Nc1nnc(-c2ccccc2)o1 | 103%
68 | O=C(NC1CCCC1)c1cc(-c2cccs2)on1 | 85.4%
69 | CCOc1cc(-c2nnc(NC(=O)c3ccco3)o2)cc(OCC)c1OCC | 76.8%
70 | Cc1cc(C)c(OCC(=O)Nc2nnc(-c3ccco3)o2)c(C)c1 | 120%
71 | CCc1ccc(NC(=O)CCc2ccc(C)o2)cc1 | 99%
72 | C=CCn1c(O)c(C(C)=Nc2ccc(C(=O)OCC)cc2)c(=O)[nH]c1=O | 104%
73 | Oc1ccc2cc(Br)ccc2c1CN1CCCC1 | 95.8%
74 | Cc1ccc(S(=O)(=O)NCC(=O)OCCOc2cccc(Cl)c2)cc1 | 116%
75 | O=C(Nc1nnc(-c2ccccc2Cl)o1)c1ccco1 | 85.8%
76 | O=C(Nc1nnc(-c2ccccc2Cl)o1)c1cccnc1 | 82.8%
77 | CC(C)OC(=O)c1cc(C(=O)c2cc(Cl)ccc2O)coc1=N | 101%
78 | COc1c[nH]n(C2CCCCC2)c(=O)c1=O | 96.4%
79 | Cc1ccc(N=N/C(=C\O)C(=O)c2ccncc2)cc1 | 74%
80 | O=C(NNC1CC(=O)N(c2ccccc2)C1=O)c1ccco1 (stereo not given) | 115%
